According to PubChem BioAssay (EPA / NIEHS):
Results filed as inconclusive are left out. The source made the active and inactive calls. How the source made its calls: active means hit-call score of the fitted dose curve at least 0.9, where 1 is the maximum; inconclusive means response in the unintended direction; inactive means score below 0.9.

target: THRB (gene 7068) (UniProt P10828); assay: TOX21_TRB_COA_Antagonist_Followup_ratio: Tox21 Thyroid Hormone Receptor beta Antagonism through Coactivator Recruitment Follow-Up Assay, Ratio (AID 2283967)
From the text: TOX21_TRb_COA_Antagonist_Followup is a secondary assay for specificity for the TOX21_TR_GH3_LUC_Agonist assay. The LanthaScreen TR-FRET TR coactivator assay kits were used to determine TR activity in a cell-free functional assay. A time-resolved fluorescence resonance energy transfer (TR-FRET) signal was indicative of coactivator (SRC-2) recruitment.TOX21_TRB_COA_Antagonist_Followup_ratio is assay component calculated in the TOX21_TRB_COA_Antagonist_Followup assay. The TR-FRET ratio of acceptor emission (ch2) to donor emission (ch1) is indicative of the resonance energy transfer to the fluorescein tag on the coactivator peptide following recruitment to the receptor.Data from the assay component TOX21_TRB_COA_Antagonist_Followup_ratio was analyzed into 1 assay endpoint. This assay endpoint, TOX21_TRB_COA_Antagonist_Followup_ratio, was analyzed in the positive analysis fitting direction relative to DMSO as the negative control and baseline of activity. Using a type of inducible reporter, loss-of-signal activity can be used to understand changes in the reporter gene as they relate to the gene THRB. Furthermore, this assay endpoint can be referred to as a primary readout, because this assay has produced multiple assay endpoints and this ratio serves a reporter gene function to understand target activity. To generalize the intended target to other relatable targets, this assay endpoint is annotated to the nuclear receptor intended target family, where the subfamily is non-steroidal.
Cell Media Required: Growth (90% DMEM/F-12, 10% Fetal Bovine Calf Serum, 100U/ml Penicillin, 100 ug/ml Streptomycin), Assay (10ng/mL sodium selenite, 10 ug/mL humanapo-transferrin, 10 uM ethanolamine, 10 ug/mL insulin, 500 ug/mL bovine serum albumin (BSA))Assay Protocol: 4 uL mixture of the receptor LBDs expressed as glutathione S-transferase (GST) fusion proteins (2.5 nM for TRa and 5.0 nM for TRb) and BSA (0.10%; Sigma-Aldrich) were incubated with 23 nL of control or test compound. A time-resolved fluorescence resonance energy transfer(TR-FRET) signal was indicative of coactivator recruitment using a 2 uL mixture of fluoresce in-labeled SRC-2 peptide (200 nM) and terbium-labeled anti-GST antibody (2nM), which transferred resonance energy to the fluorescein tag on the coactivator peptide following recruitment to the receptor. Fluorescence emission ratios (520:495 nm) were collected by an Envision plate reader (excitation at 340 nm and emissions at 495 and 520 nm), and the measured values were normalized to 0% activity using DMSO-only wells and 100 activity using T3 control wells.

Chain of THRB (gene 7068) (P10828 whole entry, looked up): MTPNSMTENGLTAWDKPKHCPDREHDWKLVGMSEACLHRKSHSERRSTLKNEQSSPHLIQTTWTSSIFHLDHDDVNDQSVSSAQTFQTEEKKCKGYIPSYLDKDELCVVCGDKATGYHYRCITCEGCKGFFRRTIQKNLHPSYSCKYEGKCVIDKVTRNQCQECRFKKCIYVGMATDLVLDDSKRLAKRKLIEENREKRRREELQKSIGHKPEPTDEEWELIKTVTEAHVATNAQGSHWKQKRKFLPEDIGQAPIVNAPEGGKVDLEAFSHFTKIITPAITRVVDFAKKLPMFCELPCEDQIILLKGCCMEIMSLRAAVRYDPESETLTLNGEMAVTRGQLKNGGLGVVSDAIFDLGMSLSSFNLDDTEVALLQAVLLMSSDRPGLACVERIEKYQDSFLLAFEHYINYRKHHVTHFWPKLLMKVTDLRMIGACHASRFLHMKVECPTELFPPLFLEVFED

SMILES	outcome
COC1=CC(=O)O[C@@H](/C=C/c2ccc3c(c2)OCO3)C1	inactive
COc1cc([C@@H]2c3cc4c(cc3[C@@H](O)[C@H]3COC(=O)[C@H]23)OCO4)cc(OC)c1O	inactive
CC[C@]1(O)CC[C@H]2[C@@H]3CCC4=CCCC[C@@H]4[C@H]3CC[C@@]21C	inactive
CCN(CC)CCO[C@H]1CC[C@@]2(C)C(=CC[C@@H]3[C@@H]2CC[C@]2(C)C(=O)CC[C@@H]32)C1	inactive
O=c1oc2ccccc2c(O)c1Cc1c(O)c2ccccc2oc1=O	inactive
C[C@]12CC[C@H]3[C@@H](CCC4=C(Cl)C(=O)CC[C@@]43C)[C@@H]1CC[C@@H]2O	inactive
CC[C@H]1C[C@H]2[C@@H]3CCC4=CC(=O)CC[C@@H]4[C@H]3CC[C@]2(C)[C@H]1O	inactive
CC(=O)[C@H]1CC[C@H]2[C@@H]3CC[C@@H]4C[C@H](O)CC[C@]4(C)[C@H]3CC[C@]12C	inactive
C=CC[C@]1(O)CC[C@H]2[C@@H]3CCC4=CC(=O)CCC4=C3C=C[C@@]21C	inactive
CN1C(=O)[C@@H](NC(=O)c2cc3ccccc3[nH]2)N=C(c2ccccc2)c2ccccc21	inactive
CCC(COC(=O)c1cc(OC)c(OC)c(OC)c1)(c1ccccc1)N(C)C (stereo unspecified)	inactive
